Calls of active or inactive are those of the source.

The test system of assay [1] is Plasmodium falciparum Sir2 (PF13_0152, Sir2A). Kind of assay: Plasmodium falciparum Sir2A binding compounds – biochemical, small-molecule microarray, 635 nm fluorescence, primary screen (AID 1098).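 Further: score merges spot fluorescence intensity with its signal-to-noise ratio.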 The conditions noted are these: fluorescence 635 nm, higher = more signal.
Assay [2] in a line: probe aDKK1 binding to arrayed compounds – biochemical, biotinylated probe, 635/667 nm fluorescence, primary screen (AID 1099).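 Further: score merges 667nm spot fluorescence with signal to noise across triplicate slides; reference of the scale not given here.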 The conditions noted are these: small-molecule microarray, higher = more signal.
Assay [3] in a line: probe aCHRDL2 binding to arrayed compounds – biochemical, biotinylated probe, 635/667 nm fluorescence, primary screen (AID 1100). Particulars: small-molecule microarray, higher = more signal.
Assay [4] can be described thus: change in splice reporter luminescence, either direction, cell-based, HEK293, spliceosome inhibition project, primary screen (AID 1101).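 Further: HEK293 cells carrying a splicing-competent luciferase reporter gene; test concentration not given here.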 The conditions noted are these: HEK293 splicing luciferase reporter, 24 h, higher = more signal, called active from +8 up or from −8 down. On the technique in general: A reporter such as luciferase makes a cellular process visible.

The target in assay [5] is Fibroblast growth factor 10 (Homo sapiens) (UniProt O15520). Briefly: compounds binding fibroblast growth factor 10 – biochemical, small-molecule microarray, 635 nm fluorescence, primary screen (AID 1102). Particulars: FGF10 binding, fluorescence 635 nm, higher = more signal.
Chain of Fibroblast growth factor 10 (Homo sapiens) (O15520 whole entry, looked up): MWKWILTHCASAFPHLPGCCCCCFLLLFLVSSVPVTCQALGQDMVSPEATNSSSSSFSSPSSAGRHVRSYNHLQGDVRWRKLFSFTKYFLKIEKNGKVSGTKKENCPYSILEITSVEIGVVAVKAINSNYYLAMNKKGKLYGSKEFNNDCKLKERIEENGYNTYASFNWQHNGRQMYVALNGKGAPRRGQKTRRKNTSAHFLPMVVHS
Assay [6] relates to glycogen synthase kinase-3 (GSK3A per assay name; protocol says GSK3B). Briefly: compounds binding glycogen synthase kinase-3 – biochemical, small-molecule microarray, 635 nm fluorescence, GSK3A, primary screen (AID 1103). Further: the record names both GSK3A and GSK3B. Particulars: fluorescence 635 nm, higher = more signal.
The target in assay [7] is Epidermal growth factor receptor (Homo sapiens) (UniProt P00533). Kind of assay: compounds binding epidermal growth factor receptor – biochemical, small-molecule microarray, 635 nm fluorescence, primary screen (AID 1104).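 Further: score merges 667 nm emission intensity with spot signal to noise over triplicate slides.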 The conditions noted are these: EGFR binding, higher = more signal.
Chain of Epidermal growth factor receptor (Homo sapiens) (P00533 whole entry, looked up): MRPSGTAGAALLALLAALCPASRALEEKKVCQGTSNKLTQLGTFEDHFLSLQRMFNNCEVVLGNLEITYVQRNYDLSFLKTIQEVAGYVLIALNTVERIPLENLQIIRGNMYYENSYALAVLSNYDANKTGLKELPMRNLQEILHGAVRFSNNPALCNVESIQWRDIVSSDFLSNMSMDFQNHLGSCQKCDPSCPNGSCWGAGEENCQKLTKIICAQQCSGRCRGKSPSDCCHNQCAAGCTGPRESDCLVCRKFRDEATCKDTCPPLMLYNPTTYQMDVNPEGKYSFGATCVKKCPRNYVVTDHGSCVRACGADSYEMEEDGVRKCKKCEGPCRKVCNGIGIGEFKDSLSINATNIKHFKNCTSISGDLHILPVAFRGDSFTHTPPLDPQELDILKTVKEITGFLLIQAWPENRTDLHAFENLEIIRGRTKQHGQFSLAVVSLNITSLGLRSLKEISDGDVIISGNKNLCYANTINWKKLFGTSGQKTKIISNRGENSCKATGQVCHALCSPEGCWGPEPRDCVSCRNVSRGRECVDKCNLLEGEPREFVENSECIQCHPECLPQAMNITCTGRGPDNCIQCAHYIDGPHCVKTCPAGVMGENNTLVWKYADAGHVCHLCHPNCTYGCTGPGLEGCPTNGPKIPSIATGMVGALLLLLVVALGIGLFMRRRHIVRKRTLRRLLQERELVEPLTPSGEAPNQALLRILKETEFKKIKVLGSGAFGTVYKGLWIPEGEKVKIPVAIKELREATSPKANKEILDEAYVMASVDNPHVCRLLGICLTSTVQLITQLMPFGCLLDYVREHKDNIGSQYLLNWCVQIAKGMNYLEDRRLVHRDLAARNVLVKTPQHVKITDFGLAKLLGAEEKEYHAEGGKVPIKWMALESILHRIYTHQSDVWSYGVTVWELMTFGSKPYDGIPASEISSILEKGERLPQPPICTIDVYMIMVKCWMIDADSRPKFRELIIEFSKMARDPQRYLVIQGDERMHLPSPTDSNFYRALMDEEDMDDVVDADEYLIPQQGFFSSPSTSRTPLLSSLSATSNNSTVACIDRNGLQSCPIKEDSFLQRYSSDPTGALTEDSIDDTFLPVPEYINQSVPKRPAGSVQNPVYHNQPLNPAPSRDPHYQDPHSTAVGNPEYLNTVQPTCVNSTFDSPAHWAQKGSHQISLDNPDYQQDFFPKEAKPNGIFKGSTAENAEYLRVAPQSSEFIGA
For assay [8], the target named is Follistatin-related protein 3 (Homo sapiens) (UniProt O95633). Briefly: compounds binding follistatin-related protein 3 – biochemical, small-molecule microarray, 635 nm fluorescence, primary screen (AID 1105).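 Further: score merges emission near 667 nm and signal to noise per printed spot across three slides.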 Particulars: FSTL3 binding, higher = more signal.
Chain of Follistatin-related protein 3 (Homo sapiens) (O95633 whole entry, looked up): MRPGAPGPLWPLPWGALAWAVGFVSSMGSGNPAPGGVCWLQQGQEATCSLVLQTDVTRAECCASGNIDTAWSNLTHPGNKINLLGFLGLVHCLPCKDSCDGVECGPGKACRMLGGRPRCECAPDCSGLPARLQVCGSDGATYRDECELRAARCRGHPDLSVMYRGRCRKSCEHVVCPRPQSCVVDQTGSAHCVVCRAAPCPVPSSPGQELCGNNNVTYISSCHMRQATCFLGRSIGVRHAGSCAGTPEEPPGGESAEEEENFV
Assay [9] deals with Dickkopf-related protein 1 (Homo sapiens) (UniProt O94907). Kind of assay: small molecules binding DKK1 protein – biochemical, small-molecule microarray, 635 nm fluorescence scan, primary screen (AID 1106).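 Further: score merges emission near 667 nm with signal to noise over three replicate slides.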 The conditions noted are these: higher = more signal.
Chain of Dickkopf-related protein 1 (Homo sapiens) (O94907 whole entry, looked up): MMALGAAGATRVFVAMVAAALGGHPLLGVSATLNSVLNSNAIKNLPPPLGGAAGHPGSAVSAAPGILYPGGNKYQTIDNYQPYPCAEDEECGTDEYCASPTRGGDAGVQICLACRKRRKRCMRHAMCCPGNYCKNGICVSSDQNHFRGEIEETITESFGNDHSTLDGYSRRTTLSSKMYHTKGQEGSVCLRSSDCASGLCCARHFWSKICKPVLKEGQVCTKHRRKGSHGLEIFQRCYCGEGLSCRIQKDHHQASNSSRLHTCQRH
Assay [10] has as its system Inhibin beta A chain (activin A). Briefly: small molecules binding activin A – biochemical, small-molecule microarray, 635 nm fluorescence scan, primary screen (AID 1107).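 Further: mouse activin A protein probed at 4.33 µg/mL on printed slides; score merges bound-protein fluorescence near 667 nm with spot signal-to-noise.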 Particulars: INHBA, higher = more signal.

On to `N#Cc1ccc(NN2C(C(O)c3ccc([N+](=O)[O-])cc3)C=CC3C(=O)N(c4ccccc4)C(=O)C32)cc1` (stereo not given), for which the composite z-score in [1] was determined as 1.29; in assay [2], 0.829; in [3], 1.08; in [5] it was 0.626; in assay [6], 0.751; in [7] it was 0.0159. Also, the composite z-score in assay [8] was 0.422; in assay [9], -0.392; in assay [10] it was 0.787. Moreover, in [4], the z-score is 2.23 (inactive).

For the compound `Cc1ccc(S[C@]2(C(=O)NCC(C)C)CC(=O)N(Cc3ccccc3)[C@@H]2c2ccc(CO)cc2I)cc1`, the composite z-score in assay [1] was 1.52; in assay [2], 0.0143; in assay [3] it was 0.388; in [5], 0.417; in assay [6], 0.441; in assay [7], 0.287. The composite z-score came out at 0.75 in assay [8], 0.149 in assay [9] and 0.975 in assay [10]. Further, the z-score in [4] is -0.531 (inactive).

In the case of `O=C1C2C=CC(C(O)c3ccc(F)cc3)N(Nc3ccccc3)C2C(=O)N1c1ccccc1` (stereo not given), the composite z-score in [1] is 1.44; in [2], 1.05; in assay [3] it was 0.794; in assay [5], -0.0653; in assay [6], -0.0052; in [7], -0.296. The composite z-score in assay [8] is -0.216; in [9], -0.954; in assay [10], 1.46. The z-score in assay [4] is 0.444 (inactive).

As for `O=C1O[C@H](c2ccccc2)[C@H](c2ccccc2)N2[C@H]1[C@@H](C(=O)Nc1nc3ccccc3s1)[C@]1(C(=O)Nc3ccccc31)[C@H]2c1ccc(O)cc1`, the composite z-score is 1.57 in assay [1]; -0.0334 in [2]; 0.126 in assay [3]; 0.939 in assay [5]; 1.08 in [6]; 0.598 in [7]. In addition, the figures for the composite z-score in [8], in [9] and in [10] were 1.31, 1.11 and 0.435, respectively. For the same compound, the z-score in [4] is -0.449 (inactive).

`COc1ccc(CCN2C(=O)[C@@]3(Cc4ccccc42)c2ccccc2C(=O)N(Cc2ccccc2Cl)[C@H]3c2ccc(CO)cc2)cc1`: the composite z-score in assay [1] is 1.14; in assay [2] it was 0.546; in assay [3], 0.929; in [5] it was -0.202; in assay [6], -1.01; in [7], -1.12. Also, the composite z-score in assay [8] is -0.61; in assay [9], -0.695; in [10], 0.38. In addition, the z-score in assay [4] was -0.0194 (inactive).

For the compound `CCOC(=O)C[C@H]1[C@H](OC(=O)c2ccc(C(=O)c3ccccc3)cc2)[C@@H](NC(=O)C2CCCCC2)c2cc(OCCCO)ccc2N1C(=O)c1ccccc1`, the composite z-score was 0.348 in [1]; -0.0675 in assay [2]; -0.0333 in assay [3]; 0.398 in assay [5]; 0.628 in assay [6]; 0.122 in assay [7]. The composite z-score amounted to 0.165 in assay [8], 0.126 in assay [9] and 0.559 in [10]. Besides, the z-score in assay [4] is 0.062 (inactive).

On to `O=C1OCCC=C[C@H]2OC34C=CCN(Cc5ccccc5)C(=O)[C@H]3N(CCCCCCO)C(=O)[C@@H]4C12` (stereo not given in full), for which the composite z-score was 1.61 in assay [1]; -0.189 in assay [2]; 0.33 in [3]; -1.26 in assay [5]; -0.578 in [6]; -0.83 in assay [7]. The composite z-score in [8] is -0.435; in [9] it was -1.38; in [10] it was -0.597. The z-score in assay [4] was -0.205 (inactive).

Turning to `CCOc1cc(C(O)C2C=CC3C(=O)N(c4ccccc4)C(=O)C3N2Nc2ccc([N+](=O)[O-])cc2)ccc1O` (stereo not given), the composite z-score in assay [1] is 1.33; in [2] it was -0.0703; in assay [3], -0.129; in [5] it was 0.575; in [6] it was 0.757; in assay [7], 0.317. Moreover, the composite z-score was determined as 0.429 in [8], 0.0577 in assay [9] and 0.199 in assay [10]. In addition, in assay [4], the z-score was -0.214 (inactive).

Turning to `O=C1O[C@@H](c2ccccc2)[C@@H](c2ccccc2)N2[C@@H](c3ccc(OCCO)cc3)[C@]3(C(=O)Nc4ccc(C#CC5=CCCCC5)cc43)[C@@H](C(=O)O)[C@H]12`, the composite z-score was found to be 0.87 in [1]; 0.82 in [2]; 0.431 in assay [3]; 0.43 in [5]; 0.661 in assay [6]; 0.257 in [7]. Moreover, the composite z-score came out at 0.636 in assay [8], 0.581 in assay [9] and 0.784 in assay [10]. Besides, the z-score in assay [4] was 0.618 (inactive).

With `COc1ccc([Si](C)(C)[C@@H]2[C@@H](CC(=O)N(CCO)Cc3ccccc3)O[C@]3(C(=O)N(C)c4ccccc43)[C@H]2C)cc1`, the composite z-score in assay [1] was 1.24; in assay [2], 0.909; in assay [3], 0.0207; in assay [5] it was 1.05; in assay [6], 1.16; in assay [7], 0.749. Besides, the composite z-score in assay [8] was determined as 1.39; in assay [9], 1.32; in assay [10], 1.16. Besides, in assay [4], the z-score is 0.841 (inactive).

Regarding `CCCCCN1CC=CC23O[C@@H]4C=CCOC(=O)[C@@H]4[C@H]2C(=O)N(CCCO)[C@@H]3C1=O` (stereo not given in full), the composite z-score in assay [1] is 1.63; in assay [2], -0.263; in assay [3], 0.359; in assay [5], -0.519; in [6], 0.462; in assay [7] it was -0.681. Further, the composite z-score is -0.264 in assay [8], -0.49 in assay [9] and 0.908 in assay [10]. In addition, the z-score in assay [4] is -1.76 (inactive).

For the compound `O=C1O[C@@H](c2ccccc2)[C@@H](c2ccccc2)N2[C@@H](c3ccc(O)cc3)[C@]3(C(=O)Nc4ccc(C#CC5(O)CCCCCC5)cc43)[C@@H](C(=O)N3CCCCCCC3)[C@H]12`, the composite z-score in assay [1] was 1.99; in assay [2], 2.61; in [3] it was 1.26; in assay [5] it was 1.51; in assay [6], 1.38; in assay [7], 1.83. The composite z-score was found to be 1.53 in assay [8], 2.49 in assay [9] and 1.86 in assay [10]. In assay [4], the z-score is -0.612 (inactive).

As to `O=C/C=C/c1ccc2c(c1)OCO2`, the composite z-score is 0.229 in assay [1]; -0.295 in assay [2]; -0.475 in assay [3]; 0.562 in assay [5]; 0.469 in assay [6]; 0.614 in assay [7]. For the same compound, the composite z-score in assay [8] was found to be 0.506; in [9], 0.486; in assay [10], 1.25. Further, in [4], the z-score is -0.675 (inactive).

In the case of `O=C1N(CCS(=O)(=O)c2ccccc2)Cc2ccccc2[C@H]2OC(c3ccc(OCCCO)cc3)=N[C@@]12CCS(=O)(=O)c1ccccc1`, the composite z-score in [1] came out at 1.55; in [2], 0.883; in [3] it was 1.13; in [5], 1.03; in assay [6], 0.916; in assay [7], 0.423. The results for the composite z-score in assay [8], in [9] and in assay [10] were 0.411, 0.13 and 1.03, respectively. Also, the z-score in assay [4] was -0.872 (inactive).

Regarding `COCCOC(=O)N1C(=O)[C@@]2(c3cc(C#CCNC(N)=O)ccc31)[C@H](C(=O)N1CCc3cc(OC)c(OC)cc3C1)[C@H]1C(=O)O[C@H](c3ccccc3)[C@H](c3ccccc3)N1[C@@H]2c1ccc(OCCO)cc1`, the composite z-score was 1.06 in [1]; -0.0141 in assay [2]; -0.053 in assay [3]; 1.28 in [5]; -0.08 in assay [6]; 0.528 in assay [7]. In addition, the composite z-score in assay [8] stood at 1.17; in [9], 0.529; in [10], 0.886. Further, the z-score in assay [4] is -0.0304 (inactive).

Regarding `CC(C)C(=C=CC[C@H](O)c1cccc(OCCO)c1)C[C@H](O)COCc1ccccc1`, the composite z-score in assay [1] is 0.845; in assay [2], -0.27; in assay [3], -0.154; in assay [5], 0.876; in assay [6], -0.376; in assay [7], -0.379. The composite z-score in [8] was -0.0234; in assay [9], 0.116; in [10] it was 0.405. In assay [4], the z-score is 0.102 (inactive).

(Values after PubChem BioAssay.)
